Results from PubChem BioAssay.
“And” between values parts separate entries of the source, which are not always exact repeats. Equal entries are not always repeated. The source made the active and inactive calls.

What was measured:
[1] = optical density shifts of acrAB sulA E. coli – strain DRC41, OD650, 48 h, E. coli filamentation inducer project, primary screen (AID 1152); details: higher = more signal, called active from +8 up or from −8 down;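 note: E. coli MC1000 strain DRC41 lacking acrAB efflux pump and sulA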
[2] = probe aLefty1 binding on compound microarray – biochemical, small-molecule microarray, 635/667 nm fluorescence, primary screen (AID 1153); details: higher = more signal;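 note: score merges spot fluorescence with signal-to-noise ratio from the scanned slide images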
[3] = plasmodial surface anion channel blockers, osmotic lysis – cell-based, P. falciparum Indochina, OD700, 1 h, primary screen (AID 1154); details: P. falciparum Indochina infected RBC osmotic lysis, higher = more signal, called active from +8 up or from −8 down
[4] = plasmodial surface anion channel blockers, osmotic lysis – cell-based, P. falciparum Indochina, OD700, 2 h, primary screen (AID 1155);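 note: lysis reports solute entry through the parasite surface anion channel PSAC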; details: P. falciparum Indochina infected erythrocytes, higher = more signal, called active from +8 up or from −8 down
[5] = changes in parasitized red cell lysis, either direction – P. falciparum Indochina, OD700, 3 h, PSAC antagonist project, primary screen (AID 1156); details: P. falciparum-infected erythrocytes, osmotic lysis, higher = more signal, called active from +8 up or from −8 down
[6] = plasmodial surface anion channel blockers, osmotic lysis – cell-based, P. falciparum Indochina, OD700, 18 h, primary screen (AID 1157); details: P. falciparum Indochina infected erythrocytes, osmotic lysis OD700, 18 h; higher = more signal, called active from +8 up or from −8 down
[7] = S6 kinase pathway phospho-S6 level changes – cell-based, A549, cytoblot, luminescence, serum-stimulated, primary screen (AID 1158); details: 5 h, higher = more signal;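 note: serum-stimulated A549 lung adenocarcinoma cells; signal is phosphorylated S6 detected by cytoblot immunostaining with HRP secondary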
[8] = target: NADPH oxidase 2 (Homo sapiens) (UniProt P04839); test: compounds shifting NOX2 Amplex Red fluorescence – cell-based, HEK293-NOX2, PMA-stimulated, NOX inhibitor project, primary screen (AID 1159); details: 45 min, higher = more signal, called active from +8 up or from −8 down; note: test concentration not given here
Sequence of NADPH oxidase 2 (Homo sapiens) (P04839 whole entry, looked up): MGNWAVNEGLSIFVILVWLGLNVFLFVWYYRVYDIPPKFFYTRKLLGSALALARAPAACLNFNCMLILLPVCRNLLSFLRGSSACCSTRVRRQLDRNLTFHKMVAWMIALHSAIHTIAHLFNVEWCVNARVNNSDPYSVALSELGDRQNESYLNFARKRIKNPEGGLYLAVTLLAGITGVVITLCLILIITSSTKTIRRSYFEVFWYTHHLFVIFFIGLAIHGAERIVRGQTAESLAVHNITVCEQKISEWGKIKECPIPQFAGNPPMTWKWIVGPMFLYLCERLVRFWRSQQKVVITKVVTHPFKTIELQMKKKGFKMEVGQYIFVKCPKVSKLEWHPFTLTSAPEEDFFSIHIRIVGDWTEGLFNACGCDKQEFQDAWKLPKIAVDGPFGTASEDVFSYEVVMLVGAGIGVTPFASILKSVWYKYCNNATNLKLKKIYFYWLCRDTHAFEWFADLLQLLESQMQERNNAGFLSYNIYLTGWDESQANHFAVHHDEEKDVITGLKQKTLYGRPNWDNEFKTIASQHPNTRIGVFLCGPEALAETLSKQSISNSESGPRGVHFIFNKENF

[9] = target: NADPH oxidase 4 (Homo sapiens) (UniProt Q9NPH5); test: compounds shifting NOX4 Amplex Red fluorescence – cell-based, HEK293-NOX4, tetracycline-induced, NOX inhibitor project, primary screen (AID 1160); details: HEK293-NOX4, Amplex Red H2O2 fluorescence, 45 min; higher = more signal, called active from +8 up or from −8 down
Sequence of NADPH oxidase 4 (Homo sapiens) (Q9NPH5 whole entry, looked up): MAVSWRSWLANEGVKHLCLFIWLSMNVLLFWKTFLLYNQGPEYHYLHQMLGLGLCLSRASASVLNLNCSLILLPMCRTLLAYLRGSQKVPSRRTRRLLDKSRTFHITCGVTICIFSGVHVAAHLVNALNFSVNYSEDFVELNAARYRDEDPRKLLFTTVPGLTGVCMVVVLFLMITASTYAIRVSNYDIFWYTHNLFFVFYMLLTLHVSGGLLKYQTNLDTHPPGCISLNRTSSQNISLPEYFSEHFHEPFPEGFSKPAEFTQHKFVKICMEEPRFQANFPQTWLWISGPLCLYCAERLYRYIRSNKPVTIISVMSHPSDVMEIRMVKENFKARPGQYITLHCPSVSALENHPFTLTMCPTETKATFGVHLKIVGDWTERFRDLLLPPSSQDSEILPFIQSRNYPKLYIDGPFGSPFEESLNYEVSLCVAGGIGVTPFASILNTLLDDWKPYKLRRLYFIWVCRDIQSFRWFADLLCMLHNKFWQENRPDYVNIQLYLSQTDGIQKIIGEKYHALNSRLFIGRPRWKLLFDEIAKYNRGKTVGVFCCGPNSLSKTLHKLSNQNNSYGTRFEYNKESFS

[10] = target: NADPH oxidase 5 (Homo sapiens) (UniProt Q96PH1); test: compounds shifting NOX5 Amplex Red fluorescence – cell-based, HEK293-NOX5, NOX inhibitor project, primary screen (AID 1161); details: HEK293-NOX5, ionomycin, 45 min, higher = more signal
Sequence of NADPH oxidase 5 (Homo sapiens) (Q96PH1 whole entry, looked up): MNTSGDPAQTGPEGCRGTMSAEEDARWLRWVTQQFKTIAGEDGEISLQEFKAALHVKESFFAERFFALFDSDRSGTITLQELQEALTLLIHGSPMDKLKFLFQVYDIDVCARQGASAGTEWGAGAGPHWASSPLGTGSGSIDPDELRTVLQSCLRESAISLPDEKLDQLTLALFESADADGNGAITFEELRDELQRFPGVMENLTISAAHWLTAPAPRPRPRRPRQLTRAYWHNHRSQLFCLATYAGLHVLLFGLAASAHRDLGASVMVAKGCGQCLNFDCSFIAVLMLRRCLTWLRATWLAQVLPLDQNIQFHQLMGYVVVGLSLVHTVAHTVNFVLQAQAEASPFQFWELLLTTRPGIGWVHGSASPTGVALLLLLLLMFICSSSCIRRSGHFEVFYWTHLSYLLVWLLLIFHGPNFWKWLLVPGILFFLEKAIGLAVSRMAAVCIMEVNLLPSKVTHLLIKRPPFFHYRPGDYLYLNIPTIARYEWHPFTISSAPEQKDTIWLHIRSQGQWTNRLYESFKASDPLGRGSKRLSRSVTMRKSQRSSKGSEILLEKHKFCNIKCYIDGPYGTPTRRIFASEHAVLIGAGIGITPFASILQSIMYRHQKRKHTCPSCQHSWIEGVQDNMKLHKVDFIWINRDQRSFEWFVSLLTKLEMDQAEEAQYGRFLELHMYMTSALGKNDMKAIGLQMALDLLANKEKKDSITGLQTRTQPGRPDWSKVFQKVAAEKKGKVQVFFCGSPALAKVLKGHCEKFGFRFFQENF

[11] = compound effects on lung adenocarcinoma cell viability – A549, calcein-AM fluorescence, 48 h, basal, profiling panel (AID 1162); details: higher = more signal; note: test concentration not given here
[12] = compound effects on differentiated 3T3-L1 adipocyte viability – cell-based, 3T3-L1 adipocytes, calcein-AM fluorescence, 48 h, basal, profiling panel (AID 1163); details: 3T3-L1 adipocytes viability, higher = more signal; note: test concentration not given here
[13] = compound effects on hepatocellular carcinoma cell viability – HepG2, calcein-AM fluorescence, 48 h, basal, profiling panel (AID 1164); details: higher = more signal; note: test concentration not given here
[14] = compound effects on multiple myeloma cell viability – MM1S, calcein-AM fluorescence, 48 h, basal, profiling panel (AID 1165); details: higher = more signal;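 note: viability of MM1S multiple myeloma cells under basal unstimulated conditions; test concentration not given here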
[15] = calcein-AM signal in unstimulated myeloma cells – cell-based, calcein-AM fluorescence, 48 h, PK04 Diversity Set, profiling panel (AID 1166); details: RPMI8226 myeloma viability, higher = more signal;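 note: cells grown under basal conditions without added stimulus; test concentration not given here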
[16] = JC-1 mitochondrial signal, unstimulated HepG2 cells – cell-based, JC-1 fluorescence, 24 h, 100 nL compound, profiling panel (AID 1167); details: HepG2 mitochondrial potential, higher = more signal; note: test concentration not given here
[17] = JC-1 mitochondrial signal, unstimulated adipocytes – cell-based, JC-1 fluorescence, 3T3-L1 adipocytes, 24 h, 100 nL compound, profiling panel (AID 1168); details: JC-1 mitochondrial fluorescence, higher = more signal, called active from +8 up or from −8 down; note: test concentration not given here
[18] = JC-1 mitochondrial signal, unstimulated myeloma cells – cell-based, JC-1 fluorescence, RPMI8226, 24 h, 100 nL compound, profiling panel (AID 1169); details: JC-1 mitochondrial potential fluorescence, higher = more signal; note: test concentration not given here
[19] = JC-1 mitochondrial signal, unstimulated MM1S myeloma – cell-based, JC-1 fluorescence, 24 h, 100 nL compound, profiling panel (AID 1170); details: MM1S mitochondrial potential, higher = more signal; note: test concentration not given here
[20] = resazurin metabolic signal in A549 cells – cell-based, resazurin fluorescence, 24 h, PK04 Diversity Set, profiling panel (AID 1171); details: A549 viability, higher = more signal, called active from +8 up or from −8 down; note: test concentration not given here

Row | SMILES | z-score [1] | composite z-score [2] | z-score [3] | z-score [4] | z-score [5] | z-score [6] | z-score [7] | z-score [8] | z-score [9] | z-score [10] | z-score [11] | z-score [12] | z-score [13] | z-score [14] | z-score [15] | z-score [16] | z-score [17] | z-score [18] | z-score [19] | z-score [20]
1 | C=C[C@H](OC)[C@@H](O)c1ccc(OCCO)cc1 | -0.389 (inactive) and 0.805 (inactive) | -0.328 and -0.147 | 0.749 (inactive) and 0.142 (inactive) | 0.305 (inactive) and 0.0012 (inactive) | -0.442 (inactive) and -0.321 (inactive) | 0.0568 (inactive) and 0.352 (inactive) | 0.136 and 0.135 | 0.844 (inactive) and -0.354 (inactive) | -1.32 (inactive) and -0.339 (inactive) | -0.372 and 0.317 | -0.057 and 1.18 | -0.367 and 0.0113 | -0.485 and 0.98 | -0.457 and 1.61 | -0.179 and 0.542 | -0.899 and 1.11 | -0.433 (inactive) and -0.178 (inactive) | -0.0855 and -0.21 | 0.412 and 1.06 | -0.555 (inactive) and -0.0644 (inactive)
2 | C=CCN(CCCCC)C(=O)C(c1cccs1)N(C(=O)/C=C\C(=O)O)c1ccc(CCO)cc1 (stereo not given) | 0.539 (inactive) and 0.137 (inactive) | -0.147 and -0.15 | 0.0722 (inactive) and -0.629 (inactive) | 0.181 (inactive) and -0.255 (inactive) | -0.533 (inactive) and -0.741 (inactive) | 0.0113 (inactive) and 0.0094 (inactive) | 0.0901 and -0.111 | 0.259 (inactive) and -0.0131 (inactive) | -0.6 (inactive) and -0.665 (inactive) | 0.614 and 0.19 | 1.11 and 0.437 | -4.27 and -0.651 | 0.877 and 1.59 | 1.78 and 1.21 | -0.174 and 0.104 | -0.087 and 0.966 | -0.177 (inactive) and 0.506 (inactive) | 1.26 and -0.556 | -0.138 and -0.377 | -0.235 (inactive) and -0.813 (inactive)
3 | C=CCN(CCCCC)C(=O)C(c1cccs1)N(CCOCCO)C(=O)/C=C\C(=O)O (stereo not given) | 1.53 (inactive) and 1.77 (inactive) | -1.26 and -0.239 | 1.03 (inactive) and 0.0763 (inactive) | -1.53 (inactive) and -1.1 (inactive) | -0.772 (inactive) and -1.06 (inactive) | -1.88 (inactive) and -1.64 (inactive) | 1.27 and 0.842 | -0.224 (inactive) and 0.208 (inactive) | -0.617 (inactive) and -0.64 (inactive) | -0.366 and 0.183 | 0.457 and 0.414 | 0.314 and -0.158 | 0.341 and 0.976 | 1.85 and 1.71 | 0.025 and 0.586 | 0.69 and -0.139 | 1.03 (inactive) and 0.45 (inactive) | 0.0935 and -0.719 | -0.512 and 0.0846 | -0.186 (inactive) and -0.954 (inactive)
4 | CCCNC(=O)OC[C@H]1O[C@H](CCON=C(C)CCC(=O)OC[C@H]2O[C@H](C#Cc3ccccc3)C=C[C@@H]2Oc2ccc(C)cc2)C=C[C@@H]1Oc1ccc(OC)cc1 | 0.181 (inactive) | -0.0917 | 0.77 (inactive) | 0.329 (inactive) | -0.107 (inactive) | 0.097 (inactive) | -0.591 | 0.333 (inactive) | 0.854 (inactive) | -0.746 | -0.284 | -0.182 | -0.433 | -0.321 | 0.0363 | 1.38 | -1.31 (inactive) | 0.15 | -0.435 | 0.835 (inactive)
5 | CCN1C(=O)[C@H]2[C@H]3[C@H](O)[C@H](O)CC(=NNC(=O)OCc4ccc(OC)cc4)[C@H]3CC[C@H]2C1=O | 0.386 (inactive) | 0.792 | 3.18 (inactive) | -0.464 (inactive) | 0.175 (inactive) | 0.232 (inactive) | 0.479 | -0.447 (inactive) | 0.0987 (inactive) | 0.0869 | 0.173 | -0.402 | 1.33 | 0.436 | -0.261 | 0.385 | -0.596 (inactive) | -0.236 | -0.00926 | -0.947 (inactive)
6 | CCOC(=O)[C@@H]1CC2O[C@]23C[C@@H]1C(=O)N1CCC[C@@H]1[C@H]3O[Si](C)(C)C(C)(C)C (stereo not given in full) | -1.1 (inactive) and -0.757 (inactive) | -0.229 and -0.255 | 0.827 (inactive) and -0.309 (inactive) | -0.168 (inactive) and 0.0095 (inactive) | -0.03 (inactive) and -0.708 (inactive) | 0.134 (inactive) and -0.162 (inactive) | -0.111 and -0.206 | 0.937 (inactive) and 0.661 (inactive) | 0.147 (inactive) and 5.07 (inactive) | -2.39 and -0.882 | -0.889 and -0.825 | 0.838 and 0.26 | -0.526 and -0.885 | 0.0049 and -3.22 | -0.55 and -0.467 | -0.904 and -1.08 | -0.744 (inactive) and -0.631 (inactive) | -0.387 and -0.407 | 0.781 and -1.86 | -0.438 (inactive) and -0.287 (inactive)
